Laboratory results from PubChem BioAssay.

These compounds were tested on glycogen synthase kinase-3 (GSK3A per assay name; protocol says GSK3B) (assay: GSK3 binders on small-molecule microarrays, primary screen, biochemical, small-molecule microarray, 635 nm fluorescence, GSK3A (AID 1103; further: the record names both GSK3A and GSK3B)). Conditions: small-molecule microarray binding, fluorescence 635 nm; higher = more signal.
With `COc1cc2c(cc1O)C(c1ccc(CN3CCCC3)cc1)N(Cc1cc3c(cc1Br)OCO3)CC2` (stereo unspecified) the composite z-score was -0.237. Work on `CCCC[C@@H]1C[C@H]1[C@@H](NC(=O)c1cccs1)c1ccccc1C(F)(F)F` yielded a composite z-score of 1.23. `CCOC(=O)C1=C[C@@H](c2ccccc2)N(S(=O)(=O)c2ccc(C)cc2)[C@H]1c1ccc(OC)cc1` showed a composite z-score of 0.938. `C=CCC(OC(C)=O)[C@@H]1[C@@H](N(Cc2ccc(-c3cccc(C(F)(F)F)c3)o2)C(=O)Cc2ccc(OC)cc2)c2cc(OCCCO)ccc2N1C(=O)c1ccc(-c2ccccc2)cc1` (stereo partly specified) showed a composite z-score of -0.522. `C=CC[C@@H](OC(=O)Nc1ccc(SC)cc1)c1ccc(O)c(F)c1` was tested, and the composite z-score was -0.0142. `CCCCC=C[C@@H](NC(=O)OCc1ccccc1Cl)c1ccccc1` showed a composite z-score of 1.29. `C=CCC(OC(C)=O)[C@@H]1[C@@H](N(Cc2cccc3ccccc23)C(=O)Cc2ccc(OC)cc2)c2cc(OCCCO)ccc2N1C(=O)c1ccc(-c2ccccc2)cc1` (stereo partly specified) showed a composite z-score of -0.179. In the case of `CCCC=C(CCC)[C@@H](NP(=O)(c1ccccc1)c1ccccc1)c1ccc(-c2ccccc2)cc1`, the composite z-score was 1.27. With `COCCCNC(=O)[C@@]1(CCC(=O)OC(C)(C)C)N=C(c2ccc(OCCCO)cc2)O[C@H]1c1ccccc1N=[N+]=[N-]` the composite z-score was 1.31. For `O=C(Cc1ccccc1)[C@H]1C2C=CCCC(c3ccccc3)=C2CN1Cc1ccccc1` (stereo partly specified), the composite z-score was -0.117. For `COC(=O)[C@@]1(Cc2ccc(F)cc2)[C@H]2c3cc(C(=O)N4CCCC4)n(Cc4ccc(C)c(F)c4F)c3C[C@H]2CN1C(=O)c1ccccc1`, the composite z-score was -0.931. Work on `COc1ccc(C#Cc2ccc3c(c2)[C@]2(C(=O)N3)[C@H](C(=O)O)[C@H]3C(=O)O[C@H](c4ccccc4)[C@H](c4ccccc4)N3[C@@H]2c2ccc(O)cc2)cc1` yielded a composite z-score of -0.352. `CCC#CCN(Cc1ccccc1Br)[C@H](/C=C/C1CC1)[C@@H](O)Cc1ccccc1` was tested, and the composite z-score was -0.0916. `COC(=O)[C@@]1(Cc2ccccc2)[C@H]2c3cc(C(=O)N(C)C)n(Cc4ccc(C)o4)c3C[C@H]2CN1C(=O)c1ccccc1` was tested, and the composite z-score was 0.502. `CC(C)NC(=O)[C@@]1(C)c2ccccc2C(=O)N(Cc2ccc(OC(F)(F)F)cc2)[C@H]1c1ccc(CO)cc1` was tested, and the composite z-score was -0.85. `COc1ccc([Si](C)(C)[C@@H]2[C@@H](CC(=O)N3CCC[C@H]3CO)O[C@]3(C(=O)N(Cc4cccc(N5C(=O)COc6ccccc65)c4)c4ccccc43)[C@H]2C)cc1` showed a composite z-score of 0.746. With `CCCC[C@@H](O)C1=C(COC)C[C@H]2C(=O)N(C)C(=O)[C@H]2[C@H]1CO` the composite z-score was -0.0596. Compound `COc1ccc([Si](C)(C)[C@@H]2[C@@H](CC(=O)N(CCO)Cc3ccccc3)O[C@]3(C(=O)N(Cc4cccc(N5CCCCC5=O)c4)c4ccccc43)[C@H]2C)cc1` has a composite z-score of 0.1. `COc1ccc(CCNC(=O)[C@@]2(Sc3ccc(C)cc3)CC(=O)N(Cc3ccccc3C(F)(F)F)[C@@H]2c2ccc(CO)cc2I)cc1` showed a composite z-score of -0.404. `[N-]=[N+]=Nc1ccccc1[C@@H]1OC(c2ccc(OCCCO)cc2)=N[C@]1(Cc1ccccc1)C(=O)N1CCCCC1` gave a composite z-score of 0.769. In the case of `Cc1ccc(S[C@]2(C(=O)NCc3ccccc3)CC(=O)N(C3CCCCC3)[C@@H]2c2ccc(CO)cc2I)cc1`, the composite z-score was 0.1. Compound `COc1ccc([Si](C)(C)[C@H]2[C@H](CC(=O)N(CCO)Cc3ccccc3)O[C@@]3(C(=O)N(C)c4c(Br)cc(C)cc43)[C@@H]2C)cc1` has a composite z-score of 0.691. `[N-]=[N+]=Nc1ccccc1[C@@H]1OC(c2ccc(OCCCO)cc2)=N[C@]1(Cc1ccccc1)C(=O)O` gave a composite z-score of 0.655. In the case of `CCCC1(C(=O)OC)C=C2C(=C(C)C(=O)C2C)CN1` (stereo unspecified), the composite z-score was -0.636. `COCC(=C=CC[C@H](O)c1ccccc1OCCO)C[C@H](O)c1ccccn1` was tested, and the composite z-score was -0.115. For `Oc1ccc2cc[n+](Cc3cc4c(cc3Br)OCO4)cc2c1`, the composite z-score was -1.16. In the case of `CC(C)[Si]1(C(C)C)OCc2cc(C3CC3)nc(-c3ccc(Oc4ccccc4)cc3)c21`, the composite z-score was -0.964. Work on `[N-]=[N+]=Nc1ccccc1C[C@]1(C(=O)N2CCOCC2)COC(c2ccc(OCCCO)cc2)=N1` yielded a composite z-score of 1.33. `[N-]=[N+]=Nc1ccccc1C[C@@]1(C(=O)NCCN2CCOCC2)N=C(c2ccc(OCCCO)cc2)O[C@@H]1c1ccccc1N=[N+]=[N-]` gave a composite z-score of 1.31. In the case of `CCCCC(CC)C(O)C1C=CC2C(=O)N(C)C(=O)C2N1Nc1ccccc1` (stereo unspecified), the composite z-score was 0.598. In the case of `O=C1N(CCS(=O)(=O)c2ccccc2)c2ccccc2[C@H]2OC(c3ccc(OCCCO)cc3)=N[C@@]12Cc1ccccc1`, the composite z-score was 1.05. `COc1ccc(C#Cc2ccc3c(c2)[C@]2(C(=O)N3)[C@H](c3ccc(O)cc3)N3[C@H](c4ccccc4)[C@H](c4ccccc4)OC(=O)[C@H]3[C@@H]2C(=O)Nc2nc3ccccc3s2)cc1` showed a composite z-score of 1.31. `CCOc1cc(C(O)C2C=CC3C(=O)NC(=O)C3N2Nc2ccc(Cl)cc2Cl)ccc1O` (stereo unspecified) showed a composite z-score of -0.848. `Cc1ccc(S[C@]2(C(=O)NCC(F)(F)F)CC(=O)N(Cc3cc(C(F)(F)F)cc(C(F)(F)F)c3)[C@@H]2c2ccc(CO)cc2I)cc1` was tested, and the composite z-score was -0.466. With `C=CCC(OC(C)=O)[C@@H]1[C@@H](N(Cc2cc3ccccc3o2)C(=O)Cc2ccc(F)cc2)c2cc(OCCCO)ccc2N1C(=O)Cc1ccc2ccccc2c1` (stereo partly specified) the composite z-score was -0.657. With `CO[C@H]1O[C@H](CO)[C@@H](OC(=O)Nc2ccccc2)[C@H](OC(=O)c2cc3ccccc3[nH]2)[C@H]1OC(=O)c1cc2ccccc2[nH]1` the composite z-score was 0.126.
